Assay [1] deals with Mitogen-activated protein kinase 10 (Mus musculus) (UniProt Q61831). Briefly: JNK3 AlphaScreen Assay (AID 530; active = well fitted curve in either direction with a large enough effect, not every such curve was filed as active;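 also: kinase came from lysate of stimulated human HepG2 cells; signal reports phosphorylation of biotinylated GST-cJun 1-79 at Ser73 with 10 µM ATP; series mostly up to about 57 µM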). The method in brief:
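Room-temperature AlphaScreen kinase assay; pre-activated HepG2 lysate as JNK3 source, biotin-GST-cJun(1-79) substrate, 10 uM ATP, compound 15 min preincubation.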
In general terms: In Alpha technology, singlet oxygen from a donor bead excites a nearby acceptor bead.

Assay [2] has as its target Cytochrome P450 3A4 (Homo sapiens) (UniProt P08684). Briefly: qHTS Assay for Inhibitors and Substrates of Cytochrome P450 3A4 (AID 884). Also: nearly all actives have a fitted effect of over 50% in size. Also: potency is read from the fitted curve at half-maximal effect. A digest of the protocol: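 20 nM human CYP3A4 with 25 uM Luciferin-PPXE (at KM) in 200 mM KPO4, preincubated 10 min with compound; NADPH regeneration started a 60 min RT reaction. Luciferin detected by luminescence, normalized to 57 uM ketoconazole as full inhibition.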
(In general: qHTS replaces the single test concentration by a dilution series.)

The target is the same in assay [3]. As to the kind of experiment: qHTS Assay for Activators of Cytochrome P450 3A4 (AID 885). Also: nearly all actives have a fitted effect of over 65% in size. A digest of the protocol:
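Human CYP3A4 (20 nM) with Luciferin-PPXE at 25 uM (its KM) in 200 mM KPO4; 10 min compound preincubation, then NADPH regeneration and 60 min reaction at RT. Luciferin read by luminescence; normalized to 57 uM ketoconazole full inhibition.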

Results on 39 molecules are retold here after PubChem BioAssay (NCATS).

Records with an inconclusive call do not appear. Entries that show only a call come without a potency. Calls of active or inactive are those of the source. Unless noted, calls follow the shape of the dose curve; as a rule, active = well fitted curve in the direction sought with a large enough effect; inconclusive = small, poorly fitted or top-dose-only effect, or another doubt; inactive = no such curve, though single readings can be large; an effect the other way counts as inactive or inconclusive.

Chain of Cytochrome P450 3A4 (Homo sapiens) (P08684 whole entry, looked up): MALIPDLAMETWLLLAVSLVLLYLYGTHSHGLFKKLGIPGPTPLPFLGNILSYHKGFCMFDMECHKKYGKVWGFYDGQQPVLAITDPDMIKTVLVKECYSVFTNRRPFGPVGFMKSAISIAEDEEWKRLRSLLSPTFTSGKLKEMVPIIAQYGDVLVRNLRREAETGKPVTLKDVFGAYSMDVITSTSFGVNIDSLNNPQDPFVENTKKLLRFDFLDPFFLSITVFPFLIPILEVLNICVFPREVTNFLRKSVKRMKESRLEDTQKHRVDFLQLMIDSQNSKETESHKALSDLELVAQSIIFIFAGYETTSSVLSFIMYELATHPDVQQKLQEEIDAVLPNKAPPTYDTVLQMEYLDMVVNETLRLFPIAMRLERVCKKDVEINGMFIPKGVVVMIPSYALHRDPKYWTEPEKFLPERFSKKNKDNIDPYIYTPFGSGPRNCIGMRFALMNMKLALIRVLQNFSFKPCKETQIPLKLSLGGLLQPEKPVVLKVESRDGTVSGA

As for `COC(=O)CCCCCN1C(=O)NC(c2ccc(-c3ccccc3)cc2)C(C(=O)OCc2ccccc2)=C1C` (centres undefined), the result in assay [1] was inactive. Also, the Potency entry in assay [2] is “inactive”.

As for `COC(=O)[C@@]1(Cc2ccccc2)C=C[C@@H](C)N1C(C)=O`, in assay [1], the molecule was classed as inactive. The Potency result in assay [2] is “inactive”.

In the case of `CNC(=O)[C@@]1(Cc2ccccc2)C=C[C@@H](C)N1C(C)=O`, the molecule was called inactive in assay [1]. In assay [2], the Potency result is “inactive”.

Turning to `COC(=O)[C@@]1(Cc2ccccc2)C=C[C@@H](C)N1C(=O)c1ccccc1`, the call in assay [1] was inactive. In addition, in assay [2], the Potency entry was “inactive”.

Turning to `Cc1nc(NCCO)c2nc(-c3ccccc3)n(CCN(C)C)c2n1`, in assay [1], the outcome was inactive. Further, in assay [2], the Potency entry is “inactive”.

As for `CNC(=O)C1(CC(C)C)C=CCN1C(=O)c1ccccc1` (centres undefined), in assay [1], the call was inactive. For the same molecule, the Potency result in assay [2] was “inactive”.

As to `COC(=O)c1ccc(C(NC(=O)OCc2ccccc2)/C(=C/[C@@H](C)C(=O)NCc2ccc(S(C)(=O)=O)cc2)c2cccnc2)cc1` (some centres undefined), the outcome in assay [1] was inactive. Moreover, the Potency in assay [2] was 2000 nM (active). Further, in assay [3], the Potency result is “inactive”.

Regarding `CC(=O)N1[C@H](Cc2ccccc2)C=C[C@]1(C)C(=O)O`, in assay [1], the result was inactive. Moreover, the Potency result in assay [2] was “inactive”.

`C[C@@H]1C=C[C@](Cc2ccccc2)(C(=O)O)N1C(=O)c1ccccc1`: in assay [1], the molecule was called inactive. Also, in assay [2], the Potency result is “inactive”.

Consider `COC(=O)C1(C)C=CCN1C(=O)c1ccccc1` (centres undefined), for which the result in assay [1] was inactive. Moreover, the Potency result in assay [2] is “inactive”.

In the case of `CC(=O)N1[C@H](Cc2ccccc2)C=C[C@]1(C)C(=O)NCc1ccccn1`, the result in assay [1] was inactive. Moreover, the Potency result in assay [2] was “inactive”.

With `COC(=O)c1ccc(C(NC(=O)OCc2ccccc2)/C(C)=C/[C@@H](C)C(=O)NCc2cc(C)on2)cc1` (some centres undefined), in assay [1], the molecule was called inactive. Besides, the Potency in assay [2] was 2000 nM (active).

With `CC(=O)N1CC=CC1(CC(C)C)C(=O)O` (centres undefined), the result in assay [1] was inactive. The Potency entry in assay [2] is “inactive”.

Take `CNC(=O)C1(C)C=CCN1C(=O)c1ccccc1` (centres undefined): in assay [1], the result was inactive. The Potency result in assay [2] is “inactive”.

For `CNC(=O)[C@@]1(C)C=C[C@@H](Cc2ccccc2)N1C(C)=O`, the molecule was called inactive in assay [1]. Further, the Potency entry in assay [2] was “inactive”.

`CN(C)C(=O)[C@H]1C[C@@H]1[C@H](NC(=O)OCc1ccccc1)c1ccccc1`: the molecule was classed as inactive in assay [1]. Besides, in assay [2], the Potency was 7940 nM (active).

For the molecule `CC1=C(C(=O)OCc2ccccc2)C(c2cccc([N+](=O)[O-])c2)NC(=O)N1CCCCCC(=O)O` (centres undefined), the result in assay [1] was inactive. Moreover, the Potency entry in assay [2] was “inactive”.

As for `CNC(=O)C1(CC(C)C)C=CCN1C(C)=O` (centres undefined), the molecule was classed as inactive in assay [1]. For the same molecule, the Potency entry in assay [2] is “inactive”.

With `CC1(C(=O)O)C=CCN1C(=O)c1ccccc1` (centres undefined), in assay [1], the molecule was called inactive. Moreover, the Potency entry in assay [2] was “inactive”.

Take `CN1[C@H](Cc2ccccc2)C=C[C@]1(C)C(=O)NCC1CC1`: the molecule was called inactive in assay [1]. For the same molecule, in assay [2], the Potency result is “inactive”.

Consider `COC(=O)c1ccc(C(NC(=O)OCc2ccccc2)/C(=C/[C@@H](C)C(=O)NCC2CC2)c2cccnc2)cc1` (some centres undefined), for which the call in assay [1] was inactive. Further, in assay [2], the Potency was 2000 nM (active).

Turning to `CC(Cc1ccccc1)C(=O)N(C)Cc1ccccc1` (centres undefined), in assay [1], the outcome was inactive. The Potency result in assay [2] is “inactive”.

Consider `COC(=O)N1CC=CC1(C)C(=O)O` (centres undefined), for which the result in assay [1] was inactive. In addition, the Potency result in assay [2] is “inactive”.

For the molecule `COC(=O)c1ccc(C(NC(=O)OCc2ccccc2)/C(=C/[C@@H](C)C(=O)NCc2nc3ccccc3n2C)c2cccnc2)cc1` (some centres undefined), the molecule was classed as inactive in assay [1]. For the same molecule, the Potency in assay [2] is 2000 nM (active).

Consider `CC(C)CC1(C(=O)O)C=CCN1C(=O)c1ccccc1` (centres undefined), for which the call in assay [1] was inactive. Further, the Potency result in assay [2] was “inactive”.

As to `CC(Cc1ccccc1)C(=O)NCC1CC1` (centres undefined), in assay [1], the molecule was called inactive. Further, the Potency entry in assay [2] was “inactive”.

On to `CC(=O)N1C2(C=CC1(C)C(=O)NCc1ccc(C)o1)CCCCC2` (centres undefined), for which the molecule was called inactive in assay [1]. Also, the Potency entry in assay [2] is “inactive”.

Take `CC(Cc1ccccc1)C(=O)N1CCN(C)CC1` (centres undefined): in assay [1], the call was inactive. In addition, the Potency entry in assay [2] is “inactive”.

Regarding `COC(=O)CNC(=O)[C@@]1(Cc2ccccc2)C=C[C@@H](C)N1C(=O)c1ccccc1`, in assay [1], the result was inactive. Further, the Potency result in assay [2] was “inactive”.

For `CC(Cc1ccccc1)C(=O)Nc1ccccc1` (centres undefined), the molecule was called inactive in assay [1]. In assay [2], the Potency entry was “inactive”.

Turning to `CCCn1c(C)nc2c(NCCCN(C)C)nc(C)nc21`, the result in assay [1] was inactive. Besides, the Potency entry in assay [2] was “inactive”.

For the molecule `COC(=O)N1[C@H](C)C=C[C@]1(Cc1ccccc1)C(=O)O`, the molecule was called inactive in assay [1]. In addition, in assay [2], the Potency result is “inactive”.

`CCCn1c(C)nc2c(NCCO)nc(C)nc21`: the outcome in assay [1] was inactive. Moreover, the Potency entry in assay [2] was “inactive”.

As for `COCCNC(=O)C1(CC(C)C)C=CCN1C(C)=O` (centres undefined), the call in assay [1] was inactive. Also, in assay [2], the Potency entry was “inactive”.

Turning to `CC(Cc1ccccc1)C(=O)NCCO` (centres undefined), the result in assay [1] was inactive. Further, the Potency in assay [2] is 15800 nM (active). Further, in assay [3], the Potency entry was “inactive”.

Take `CCCC[C@@H]1C[C@H]1[C@@H](NP(=O)(c1ccccc1)c1ccccc1)c1ccccc1OC`: in assay [1], the outcome was inactive. Also, in assay [2], the Potency is 3980 nM (active). For the same molecule, in assay [3], the Potency entry is “inactive”.

As to `COC(=O)c1ccc(C(NC(=O)OCc2ccccc2)/C(F)=C/[C@@H](C)C(=O)N(C)Cc2cccnc2)cc1` (some centres undefined), in assay [1], the molecule was called inactive. Also, the Potency in assay [2] is 2000 nM (active). In addition, the Potency result in assay [3] was “inactive”.

For `COC(=O)N1CC=CC1(C)C(=O)NCc1cc(F)cc(C(F)(F)F)c1` (centres undefined), the result in assay [1] was inactive. The Potency in assay [2] was 15800 nM (active). Further, in assay [3], the Potency entry was “inactive”.

With `COC(=O)c1ccc(C(NC(=O)OCc2ccccc2)/C(=C/[C@@H](C)C(=O)N(C)Cc2cccnc2)c2cccnc2)cc1` (some centres undefined), the result in assay [1] was inactive. In addition, the Potency in assay [2] was 631 nM (active). The Potency entry in assay [3] is “inactive”.
